# PubChem BioAssay (NCI)
# The panel holds about 83,000 compounds, 20% with a hit somewhere; the sample as a whole holds those more often.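 Testing used 96-well plates and a 48-hour single-concentration exposure. Example: -40 means 40% of the starting cells died.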 Unmarked numbers belong to inactive results. The source made the active and inactive calls. Rule for the calls: active = growth percent below 10; inactive = the rest.
# Assays:
# Assay in all cases: NCI-60 one-dose screen, 48 h (100 = growth as untreated, 0 = no growth, -100 = all killed)
# Settings in all cases: 10 µM
# K-562 leukemia = tested on: K-562 leukemia
# MALME-3M melanoma = tested on: MALME-3M melanoma
# MDA-MB-231 breast = tested on: MDA-MB-231 breast
# RXF 393 renal = tested on: RXF 393 renal
# SF-268 CNS = tested on: SF-268 CNS
# SF-295 CNS = tested on: SF-295 CNS
# SF-539 CNS = tested on: SF-539 CNS
# UACC-257 melanoma = tested on: UACC-257 melanoma
# M14 melanoma = tested on: M14 melanoma
# HCT-15 colon = tested on: HCT-15 colon
# HT29 colon = tested on: HT29 colon
# SNB-75 CNS = tested on: SNB-75 CNS
# SNB-19 CNS = tested on: SNB-19 CNS
# U251 CNS = tested on: U251 CNS
# PC-3 prostate = tested on: PC-3 prostate
# SK-MEL-5 melanoma = tested on: SK-MEL-5 melanoma
# UACC-62 melanoma = tested on: UACC-62 melanoma
# LOX IMVI melanoma = tested on: LOX IMVI melanoma
# SK-MEL-28 melanoma = tested on: SK-MEL-28 melanoma
# SK-MEL-2 melanoma = tested on: SK-MEL-2 melanoma
SMILES,growth (K-562 leukemia),growth (MALME-3M melanoma) [%],growth (MDA-MB-231 breast),growth (RXF 393 renal),growth (SF-268 CNS),growth (SF-295 CNS),growth (SF-539 CNS),growth (UACC-257 melanoma) [%],growth (M14 melanoma) [%],growth (HCT-15 colon),growth (HT29 colon),growth (SNB-75 CNS),growth (SNB-19 CNS) [%],growth (U251 CNS),growth (PC-3 prostate),growth (SK-MEL-5 melanoma),growth (UACC-62 melanoma) [%],growth (LOX IMVI melanoma),growth (SK-MEL-28 melanoma),growth (SK-MEL-2 melanoma)
Cc1nc2c(c(=O)[nH]1)OCN(Cc1ccccc1)C2,88%,87,107%,118%,103%,107%,109%,97.8,101,99.4%,105%,89.6%,97.2,108%,89.1%,102%,105,101%,105%,130%
COc1ccc(Cl)cc1-n1nnc(-c2nc3ccccc3[nH]2)c1N,94.5%,63.8,86.1%,74.2%,62.6%,58.7%,91.6%,95.4,89.3,94.1%,47.2%,32.5%,77,53.2%,89.2%,95.9%,104,77.4%,100%,93.2%
CC(C)(C#N)Nc1ccccc1,102%,104,100%,101%,113%,77.7%,96.2%,98.5,107,99%,99.5%,79.5%,98.9,95.4%,108%,107%,98.5,97.8%,111%,109%
COc1ccc(C(=O)/C=C/c2cc(-c3cc(OC)c(OC)c(OC)c3)n[nH]2)cc1,5.85% (active),69,38.5%,30.1%,31.2%,-23.8% (active),-25.6% (active),70.8,54.6,8.52% (active),1.28% (active),43.6%,47.8,-2.19% (active),20.5%,57.2%,52.3,-11.6% (active),79.4%,70.4%
COc1ccc(OC)c(/C=C/c2nc(SC)n(-c3ccc(Cl)cc3)n2)c1,30.7%,44.8,91.7%,59.7%,91.7%,46.8%,88.5%,87.3,60,58.9%,90.3%,72.1%,81.4,78.1%,38.9%,53.4%,49.5,83.3%,85.1%,88.5%
COc1cc(Cl)cc(-c2nn(-c3cccc(NC(=O)c4ccc(Cl)c(Cl)c4)c3)cc2-c2ccncc2)c1,46.3%,96.4,33.9%,59.2%,82.4%,36.1%,74.5%,84.2,68.9,57.9%,56.4%,50.6%,71.6,64.1%,34%,78.5%,75.4,72.8%,87.7%,78.4%
C#Cc1ccc(-n2c(/C=C/c3ccc(C(F)(F)F)cc3)nc3ncccc3c2=O)cc1,4.03% (active),39.1,56.9%,-10.4% (active),31.4%,32.6%,45.2%,29,10.7,22.3%,0.334% (active),25.7%,68,39.2%,29.4%,-73.6% (active),17,-18% (active),33.3%,-37.1% (active)
Cc1nc2ccccc2c(N)c1-c1cc(C)c2c(C)nc3ccccc3c2n1,-36.1% (active),95.3,-80.2% (active),-80.3% (active),-67.5% (active),85.2%,-71.9% (active),105,39.3,-90% (active),-93.5% (active),-77.6% (active),22.6,-76.6% (active),-18.5% (active),62.1%,97,-84.7% (active),-90.7% (active),96.3%
